“And” between values parts separate entries of the source, which are not always exact repeats. Identical values can stand only once. About 2,000 (36%) of roughly 5,500 compounds were called active. Not shown: some 18% with an inconclusive outcome. No stated cut-off is given here; in the data, active means normalized growth mostly below about 0.91 (no sharp cut-off); inconclusive means no clear call, values can overlap the other calls; inactive means mostly above about 0.92. The list shows a part of the results.
Assay: chemical genetic growth profiling, strain panel (AID 1159580);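 further: tested at 20 µM; growth read once vehicle control cultures reached saturation at 30 °C; 1 = growth at the plate median or of vehicle wells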
Details: S. cerevisiae deletion strains, growth OD

Measured: normalized growth

COC(=O)[C@@H]1C(O)CC[C@H]2CN3CCc4c([nH]c5ccccc45)[C@@H]3C[C@@H]21 (some centres not stated)
inactive: locus YAL013W, strain DEP1, stronger effect = lower value 0.998 | locus YAL021C, strain ccr4, stronger effect = lower value 1.01 | locus YAL026C, strain drs2, stronger effect = lower value 1.01 | locus YAL030W, strain snc1, stronger effect = lower value 1.01 | locus YBL061C, strain skt5, stronger effect = lower value 1.01 | locus YBR009C, strain hhf1, stronger effect = lower value 0.998 | locus YBR021W, strain FUR4, stronger effect = lower value 1.01 | locus YBR023C, strain chs3, stronger effect = lower value 1.02 | locus YBR171W, strain sec66, stronger effect = lower value 1.02 | locus YBR229C, strain ROT2, stronger effect = lower value 0.99 | locus YBR231C, strain swc5, stronger effect = lower value 0.999 | locus YBR279W, strain paf1, stronger effect = lower value 1.02 | locus YCL011C, strain gbp2, stronger effect = lower value 1.01 | locus YCL016C, strain dcc1, stronger effect = lower value 1.02 | locus YCL029C, strain bik1, stronger effect = lower value 0.993 | locus YCL061C, strain MRC1, stronger effect = lower value 1.01 | locus YCL069W, strain vba3, stronger effect = lower value 1.01 | locus YCR088W, strain abp1, stronger effect = lower value 1.01 | locus YDL005C, strain med2, stronger effect = lower value 1.01 | locus YDL035C, strain GPR1, stronger effect = lower value 0.994 | locus YDL040C, strain nat1, stronger effect = lower value 1.01 | locus YDL074C, strain BRE1, stronger effect = lower value 1.01 | locus YDL101C, strain DUN1, stronger effect = lower value 0.99 | locus YDL134C, strain PPH21, stronger effect = lower value 0.996 | locus YDL185W, strain tfp1, stronger effect = lower value 0.971 | locus YDL192W, strain arf1, stronger effect = lower value 0.983 | locus YDR001C, strain nth1, stronger effect = lower value 1.02 | locus YDR069C, strain doa4, stronger effect = lower value 0.999 | locus YDR101C, strain arx1, stronger effect = lower value 1 | locus YDR137W, strain rgp1, stronger effect = lower value 1.02 | locus YDR150W, strain NUM1, stronger effect = lower value 0.973 | locus YDR159W, strain sac3, stronger effect = lower value 0.996 | locus YDR162C, strain NBP2, stronger effect = lower value 1.02 | locus YDR195W, strain ref2 1.02 | locus YDR297W, strain sur2, stronger effect = lower value 1.03 | locus YDR318W, strain mcm21, stronger effect = lower value 0.981 | locus YDR334W, strain swr1, stronger effect = lower value 1.02 | locus YDR335W, strain msn5, stronger effect = lower value 1.02 | locus YDR388W, stronger effect = lower value 0.999 | locus YDR392W, strain spt3, stronger effect = lower value 0.92 | locus YDR502C, strain sam2, stronger effect = lower value 1.01 | locus YEL003W, strain gim4, stronger effect = lower value 1.02 | locus YEL037C, strain rad23, stronger effect = lower value 1.03 | locus YEL061C, strain CIN8 (second series), stronger effect = lower value 1.02 | locus YEL061C, strain CIN8, stronger effect = lower value 0.998 | locus YER015W, strain faa2, stronger effect = lower value 1.01 | locus YER016W, strain bim1, stronger effect = lower value 1.02 | locus YER110C, stronger effect = lower value 0.982 | locus YER111C, strain swi4, stronger effect = lower value 1.01 | locus YER155C, strain BEM2 (second series), stronger effect = lower value 1.01 | locus YER155C, strain BEM2, stronger effect = lower value 0.992 | locus YER167W, strain BCK2, stronger effect = lower value 0.979 | locus YFR010W, strain ubp6, stronger effect = lower value 1.01 | locus YGL078C, strain dbp3, stronger effect = lower value 0.982 | locus YGL086W, strain mad1, stronger effect = lower value 0.955 | locus YGL167C, strain pmr1, stronger effect = lower value 1.01 | locus YGL173C, strain kem1, stronger effect = lower value 1 | locus YGL227W, strain vid30, stronger effect = lower value 1.02 | locus YGL240W, strain doc1, stronger effect = lower value 0.992 | locus YGL248W, strain PDE1, stronger effect = lower value 0.982 | locus YGL253W, strain hxk2, stronger effect = lower value 1.02 | locus YGR078C, strain PAC10, stronger effect = lower value 1 | locus YGR135W, strain pre9, stronger effect = lower value 1.01 | locus YGR229C, strain SMI1, stronger effect = lower value 1.03 | locus YGR252W, strain gcn5, stronger effect = lower value 1.01 | locus YHR013C, strain ard1, stronger effect = lower value 1.02 | locus YHR027C, strain rpn1, stronger effect = lower value 1.02 | locus YHR030C, strain SLT2, stronger effect = lower value 0.991 and 1.02 | locus YHR079C, strain IRE1 (second series), stronger effect = lower value 1.01 | locus YHR079C, strain IRE1, stronger effect = lower value 1.02 | locus YHR094C, strain hxt1, stronger effect = lower value 0.974 | locus YHR129C, strain ARP1, stronger effect = lower value 0.998 | locus YHR142W, strain chs7, stronger effect = lower value 1.02 | locus YHR200W, strain rpn10, stronger effect = lower value 0.988 | locus YIL066C, strain RNR3, stronger effect = lower value 0.984 | locus YIL073C, strain SPO22, stronger effect = lower value 0.915 | locus YIL125W, strain kgd1, stronger effect = lower value 0.981 | locus YIR030C, strain dcg1, stronger effect = lower value 0.994 | locus YJL092W, strain hpr5, stronger effect = lower value 1.01 | locus YJL095W, strain BCK1 (second series), stronger effect = lower value 1 | locus YJL095W, strain BCK1, stronger effect = lower value 1.03 and 1.02 | locus YJL115W, strain asf1, stronger effect = lower value 1.02 | locus YJL129C, strain trk1, stronger effect = lower value 1.03 | locus YJL134W, strain LCB3, stronger effect = lower value 0.985 | locus YJL154C, strain vps35, stronger effect = lower value 1.02 | locus YJL164C, strain tpk1, stronger effect = lower value 0.999 | locus YJL166W, strain qcr8, stronger effect = lower value 1.01 | locus YJL168C, strain set2, stronger effect = lower value 1 | locus YJL187C, strain SWE1 (second series), stronger effect = lower value 0.995 | locus YJL187C, strain SWE1, stronger effect = lower value 1.01 | locus YJR043C, strain POL32, stronger effect = lower value 0.998 | locus YJR066W, strain TOR1, stronger effect = lower value 0.954
